Screening data as filed in PubChem BioAssay.
RORg inh – qHTS for inhibitors of ROR gamma transcriptional activity; Nuclear receptor ROR-gamma (Mus musculus), P51450; Drosophila S2 Gal4-RORgamma UAS-luciferase reporter, 20 h; Potency, µM (series often up to 53.6 µM), for inactives: at the top dose activity change, negative = inhibition, most hits filed as inhibitors; 5.4% of 310,000 active; AID 2551, 2010; note: potency is the fitted concentration of half-maximal effect; % is set by controls: 0 for no effect and ±100 for the full control effect; nearly all actives have a fitted effect of over 60% in size
Target sequence (P51450 whole entry, looked up, the tested form may be a part): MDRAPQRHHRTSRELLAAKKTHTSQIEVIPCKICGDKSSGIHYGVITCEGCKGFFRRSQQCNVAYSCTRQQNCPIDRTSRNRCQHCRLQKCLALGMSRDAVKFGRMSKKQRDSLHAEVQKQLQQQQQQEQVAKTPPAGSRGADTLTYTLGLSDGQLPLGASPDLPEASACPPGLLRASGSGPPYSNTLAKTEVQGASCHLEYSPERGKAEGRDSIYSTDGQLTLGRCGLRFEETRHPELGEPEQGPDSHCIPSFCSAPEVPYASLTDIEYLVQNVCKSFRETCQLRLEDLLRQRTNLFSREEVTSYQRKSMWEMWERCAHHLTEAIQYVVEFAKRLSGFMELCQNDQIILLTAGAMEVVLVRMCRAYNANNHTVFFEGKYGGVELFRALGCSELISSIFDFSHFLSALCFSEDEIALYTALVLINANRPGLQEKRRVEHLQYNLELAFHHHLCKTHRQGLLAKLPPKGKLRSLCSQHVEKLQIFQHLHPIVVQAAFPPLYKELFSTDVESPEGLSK
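In this cell-based reporter format, copper sulfate (700 uM final) drives Gal4–ROR gamma fusion expression from a metallothionein promoter in Drosophila Schneider cells; compounds preincubated 1 hr, reporter read after 20 hr at ambient temperature.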
SW480 rerep – A quantitative high throughput screen for small molecules that induce DNA re-replication in SW480 colon adenocarcinoma cells; Potency, µM (doses to about 46.1 µM), for inactives: top-dose re-replication activation, usual class: activators; 1.8% of 340,000 active; SW480 DNA re-replication, Hoechst DNA content imaging, 48 h; AID 624297, 2012; note: potency is the fitted concentration of half-maximal effect; % of control where 0% means no effect; nearly all actives have a fitted effect of over 55% in size
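Hoechst fluorescence of nuclei (405 nm excitation, 500-530 nm emission) measured by plate-scanning imager after 48 hr compound exposure at 37 C; re-replication scored as increased number of nuclei with elevated intensity.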
MCF10A rerep – A quantitative high throughput screen for small molecules that induce DNA re-replication in MCF 10a normal breast cells; MCF 10A DNA re-replication, Hoechst nuclear intensity, 48 h; Potency, µM (titrated, usually from 46.1 µM), inactives show top-dose activity, positive = re-replication, actives largely listed as activators; 2.9% of 350,000 active; AID 624296, 2012; note: potency is the fitted concentration of half-maximal effect; % of control where 0% means no effect; nearly all actives have a fitted effect of over 50% in size
IL-1B inflam inh – qHTS for Inhibitors of Inflammasome Signaling: IL-1-beta AlphaLISA Primary Screen; activity change, % at 57.5 µM; 4.7% of 360,000 active; THP-1 LPS/ATP IL-1B secretion, AlphaLISA, 16 h; active compounds read low; in the data active = activity change below about -50%; inconclusive = mostly about -30% to -49%; note: % is set by controls: 0 for no effect and ±100 for the full control effect
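Secreted IL-1B measured by AlphaLISA bead assay after 16 h compound exposure of THP-1 cells; compounds (final up to 57.5 uM) added 1 h before LPS (250 ng/mL) and ATP (1.25 mM) stimulation; lower signal means less secretion.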
VP16 counter – VP16 counterscreen qHTS for inhibitors of ROR gamma transcriptional activity; Drosophila S2 Gal4-VP16 UAS-luciferase, luminescence, 20 h; Potency, µM (highest dose often 53.6 µM), for the others: at the highest dose activity, negative = inhibition, hits mostly inhibitors; 3.5% of 310,000 active; AID 2546, 2010;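 note: Gal4-VP16 expression switched on by copper sulfate through the metallothionein promoter; potency is the fitted concentration of half-maximal effect; % is set by controls: 0 for no effect and ±100 for the full control effect; nearly all actives have a fitted effect of over 50% in size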
* = called active by the depositor; ? = inconclusive; nt = no result given; [ ] = dose if it differs, or a comment. An excerpt weighted towards active compounds, which were near 11% of everything screened. Unless noted, calls come from the whole dose curve; as a rule, active = well fitted curve in the direction sought with a large enough effect; inconclusive = small, poorly fitted or top-dose-only effect, or another doubt; inactive = no such curve, though single readings can be large; an effect the other way counts as inactive or inconclusive.

SMILES | RORg inh | SW480 rerep | MCF10A rerep | IL-1B inflam inh | VP16 counter
Cc1ccc(N/C=C/C(=O)c2sc(-c3ccccc3)nc2C)cc1 | 9% | 14% | 9.2µM* | -5 | 5%
O=C(N[C@@H](Cc1ccccc1)C(=O)OCc1ccccc1)c1ccco1 | nt | 3% | 1% | -3 | nt
Cc1ccc(C(=O)COC(=O)c2cn3ccccc3n2)cc1 | -1% | 15% | 0.58µM* | 4 | -3%
Cc1cccc(N2CC(C(=O)Nc3nnc(SCC(=O)N4CCOCC4)s3)CC2=O)c1 (stereo unspecified) | -12% | -11% | -8% | 3 | 0%
C/C(N)=C(/C#N)C(=O)CSc1nc2cc(Cl)ccc2s1 | ? | -1% | -1% | 0 | ?
CCCC(=O)C1=C(O)C(c2cccc(Oc3ccccc3)c2)CCC1=O (stereo unspecified) | 13µM* | ? | -3% | 70 | ?
Cc1ccc(S(=O)(=O)Nc2cccc3ncccc23)cc1 | 28% | 11% | 6% | 32 | -10%
O=C(Nc1ccn(CCCN2CCN(Cc3ccc(F)cc3)CC2)c(=O)n1)OCc1ccccc1 | nt | nt | nt | -10 | nt
CC(=O)NC(c1ccc(F)c(F)c1)c1nc(-c2ccncc2)cs1 (stereo unspecified) | nt | nt | nt | 11 | nt
CN1CCN(C(=S)c2cn(Cc3ccc(Br)cc3)c3ccccc23)CC1 | 25µM* | -1% | -3% | -11 | -8%
O=C(NCCc1ccccc1)c1ccc(NC(=O)C2CCCC2)cc1 | nt | 4% | ? | -11 | nt
CCn1nc(C)c(Br)c1C(=O)Sc1ccccc1Cl | ? | 23% | 18µM* | -28 | -20%
N#C/C(=C(/O)CN1CCOCC1)c1nc2ccccc2s1 | 22% | -2% | -3% | 2 | -1%
CCOC(=O)[C@]12CCCC=C1N(Cc1cccc3ccccc13)C(=O)[C@H](CC(=O)NCc1ccccc1)C2 | nt | nt | nt | -27 | nt
CC1=N/C(=C\c2ccc([N+](=O)[O-])cc2)C(=O)N1c1cc(Cl)ccc1C | 24% | 1% | -6% | -18 | -14%
Cn1c(C(=O)NCCC2=CCCCC2)cc2c(=O)n3ccccc3nc21 | -13%[0.365 µM] | 13% | 4% | -15 | nt
O=[N+]([O-])c1ccc(N2CCN(Cc3cccc([N+](=O)[O-])c3)CC2)cc1 | ? | 1% | -3% | -62* | -30%
Cc1sc2nc3c(SC(C)C(=O)O)cc(C(=O)c4ccccc4O)cn3c(=O)c2c1C (stereo unspecified) | -12% | -6% | 16µM* | ? | -13%
Cc1cc(C)nc(NC(=O)c2ccc([N+](=O)[O-])o2)n1 | -34% | 8.2µM* | 13µM* | 0 | -13%
CC(=O)N1CCc2c(sc(NC(=O)c3ccc4c(c3)OCCO4)c2C#N)C1 | 4% | 18µM* | 15µM* | 25 | 9%
N#Cc1cnc2nc(SCc3ccccc3)nn2c1 | -14% | 8% | 18% | -70* | 7%
COc1ccc(C(=O)n2c(N)nc3ccccc32)cc1OC | ? | -7% | 2% | 0 | ?
Cc1cc([N+](=O)[O-])nn1CC(=O)NNC(=S)Nc1ccc(Cl)cc1 | 16µM* | -1% | -11% | 0 | ?
CC(C)Nc1nc(NC(C)C)nc(N(C#N)CCOc2ccc(Cl)cc2Cl)n1 | ? | ? | 18µM* | -13 | ?
CC(=O)N(C)C1=C(N2CCOCC2)C(=O)c2ccccc2C1=O | 8.9µM* | ? | 0.73µM* | -94* | ?
SMILES | RORg inh | SW480 rerep | MCF10A rerep | IL-1B inflam inh | VP16 counter
COc1cccc(C2C3=C(CC(C)(C)CC3=O)Nc3cc4c(cc32)OCO4)c1 (stereo unspecified) | -9% | 14% | ? | ? | 14%
COc1cc(-c2noc(C)c2C#CC2(O)CCCCC2)cc(OC)c1OC | 0% | -2% | 0% | ? | 0%
O=C(CSc1ccc(Cl)cc1)Nc1cccc(-c2nc3ccccc3[nH]2)c1 | ? | -193% | 18µM* | -9 | 10µM*
COc1ccc(NC(=O)C2CCCN(S(=O)(=O)c3c(C)n[nH]c3C)C2)cc1OC (stereo unspecified) | ? | -4% | 2.1µM* | 16 | -16%
Cc1cccc(NC(=O)c2onc3c2CCCC3)c1C | ? | 3% | 18% | 21 | -11%
COc1ccc(Br)cc1CNc1ccc2[nH]c(=O)[nH]c2c1 | 3% | -1% | -16% | -61* | -13%
COc1ccc(C2NC(=O)NC(C)=C2C(=O)OC2CCC(C)CC2)cc1 (stereo unspecified) | ? | 30% | 3% | -65* | -15%
O=C(O)C(Cc1ccc2c(c1)oc1ccccc12)NCP(=O)(O)O (stereo unspecified) | 14% | nt | nt | nt | -11%
S=C(Nc1ccccc1)c1ccccn1 | 0.63µM* | ? | -4% | 0 | 2µM*
FC(F)(F)c1cccc(NC(=S)NCc2ccccn2)c1 | 3.5µM* | -14% | 1% | -3 | 7.1µM*
CCOC(=O)C1=C(C)N(C[C@@H]2CC[C@@H](Cc3ccc(-c4ccccc4)cc3)O2)C(=O)NC1C1CC1 (stereo partly specified) | nt | ? | ? | 11 | nt
CCOC(=O)CNS(=O)(=O)c1cc(-c2nnc(Nc3ccc4c(c3)OCO4)c3ccccc23)ccc1C | ? | ? | ? | -102* | -15%
CCOc1ccc(-c2cc(C(=O)Nc3ccc(F)cc3)[nH]n2)c(C)c1 | nt | nt | nt | -7 | nt
O=S(=O)(c1ccc2nc(-c3ccccc3)[nH]c2c1)N1CCN(c2ccc(Cl)cc2)CC1 | -1% | ? | 16µM* | 6 | -13%
O=C(CCCCC(=O)NCCCc1ccccc1)NCCCc1ccccc1 | 8% | 0% | 8% | 2 | -15%
CN=c1scc(-c2cccs2)n1/N=C/c1ccc(O)c(O)c1O | 1.1µM* | ? | 8% | -2 | 1.4µM*
CSc1ccc(Cn2c(C)c(C(=O)NCc3ccc(Cl)c(Cl)c3)sc2=O)cc1 | nt | nt | nt | -58* | nt
O=C(O)c1ccc(N=C2SCC(=O)N2Cc2ccccc2)cc1 | 4% | 7% | 1% | 40 | -2%
Nc1nc2ccccc2n1C(=O)c1ccco1 | 11µM* | 6% | 17% | -2 | ?
COc1cccc(/C=C2\SC(=S)N(CCC(=O)NNC(=O)c3ccccc3OC)C2=O)c1 | ? | -7% | 0% | 39 | -16%
COc1ccc(CCN(C)S(=O)(=O)c2cn(C)c(=O)n(C)c2=O)cc1OC | nt | -5% | 4% | 14 | nt
Cc1ccc(Cl)cc1-c1cc(C(=O)NCC2CCCCC2)[nH]n1 | nt | nt | nt | -51* | nt
Cc1ccc(C2CC(c3cccs3)=NN2C(=O)CSc2nc(=O)n3cc(C)ccc3n2)cc1 (stereo unspecified) | nt | 2% | 14% | -12 | nt
O=C(Nc1ccc[n+](CC(=O)c2cccc3ccccc23)c1)c1ccccc1 | ? | ? | -2% | -29 | 11µM*
Brc1cccc(CNc2nc3ccccc3n2CCN2CCCCC2)c1 | 4.5µM* | 8% | ? | -30 | -20%
